Compound activity as filed in PubChem BioAssay.
Pf growth 96h = Primary qHTS for delayed death inhibitors of the malarial parasite plastid, 96 hour incubation; 320,000 compounds, 6.9% hits; AID 504834, 2011; P. falciparum luciferase reporter growth, 96 h; Potency, µM (highest dose often 28.7 µM), most hits filed as inhibitors
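Infected RBCs, 2% Hct / 0.05% parasitemia final; luciferase-reporter P. falciparum; cpd 96 h, 37 C, 5% CO2; luciferase detection reagent; luminescence.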
Pf growth 48h = Primary qHTS for delayed death inhibitors of the malarial parasite plastid, 48 hour incubation. P. falciparum luciferase growth in erythrocytes, 48 h. Potency, µM (series often up to 28.7 µM), usual class: inhibitors. 310,000 compounds, 5.9% hits
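A one-generation exposure of luciferase-tagged malaria parasites in RPMI 1640/Albumax erythrocyte culture, 37 C and 5% CO2. Inhibition is inferred from decreased luminescence after adding detection reagent.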
Shiga toxin inh = A qHTS for Small Molecule Inhibitors of Shiga Toxin; Vero cells, Shiga toxin protein synthesis inhibition reporter; inhibition, % at 38.7 µM; 290,000 compounds, 9.2% hits; AID 2315, 2010; in the data active means inhibition mostly above about 28%, no sharp cut-off; inactive means mostly below about 43%
CHX counter = Cycloheximide Counterscreen for Small Molecule Inhibitors of Shiga Toxin | cell reporter, cycloheximide protein synthesis inhibition counterscreen | max response, % | 300,000 compounds, 12% hits | AID 2314, 2010; in the data active means max response mostly above about 13%, no sharp cut-off; inactive means mostly below about 14%; further: read at 38.3 µM for the half of the compounds with a filed dose
Marburg entry inh = qHTS for inhibitors of binding or entry into cells for Marburg Virus | Marburg virus pseudotyped entry inhibition, cell reporter | Potency, µM (titrated, usually from 37.8 µM), most hits filed as inhibitors | 300,000 compounds, 1.8% hits | AID 540276, 2011; calls by dose curve; tested in HEK293 cells
LASV entry inh = qHTS for Inhibitors of binding or entry into cells for Lassa Virus. Lassa virus pseudotype entry inhibition, cell reporter. Potency, µM (highest dose often 37.9 µM), hits mostly inhibitors. 300,000 compounds, 1.2% hits; calls by dose curve; tested in HEK293 cells; further: nearly all actives have a fitted effect of over 50% in size
Each line names hits and unclear results; the compound was inactive in the other large screens. An excerpt weighted towards active compounds, which were near 19% of everything screened. Unless noted, the call rests on the fitted dose curve; in most records, active means well fitted inhibition curve with a large enough effect; inconclusive means small, poorly fitted or top-dose-only effect, or another doubt; inactive means no such curve, though single readings can be large or run the other way.

O=C(Nc1ccc2ccccc2c1)c1cccc2ccccc12	Marburg entry inh inconclusive (no result: Pf growth 96h, Pf growth 48h, Shiga toxin inh, CHX counter)
CC(=O)N(C)c1ccc(NC(=O)c2ccccc2C(=O)O)cc1	none
CCN(CC)S(=O)(=O)c1ccc(C(=O)Nc2nnc(CSC)o2)cc1	Pf growth 96h inconclusive, Pf growth 48h inconclusive (no result: Marburg entry inh, LASV entry inh)
Cc1ccc(S(=O)(=O)CCC(=O)OCC(=O)N2CCN(c3ccccc3)CC2)cc1	none (no result: Shiga toxin inh, CHX counter)
COc1ccc(C(=O)Nc2ccc3nc(SCC(=O)N4CCCc5ccccc54)sc3c2)cc1	Marburg entry inh inconclusive (no result: Pf growth 96h, Pf growth 48h, Shiga toxin inh, CHX counter)
CCc1nn(CC(=O)NCCCN(Cc2ccccc2)C(C)C)c(=O)c2cc3sccc3n12	Pf growth 96h inconclusive, Marburg entry inh inconclusive
COc1cc2c(cc1OC)/C(=C/C(=O)c1ccc(OC)c([N+](=O)[O-])c1)NCC2	Pf growth 96h inconclusive, CHX counter 11.5, Marburg entry inh inconclusive, LASV entry inh inconclusive
CC(=O)N/C(=N/c1nc(C)cc(C)n1)Nc1cc(C)cc(C)c1	Pf growth 96h inconclusive (no result: Pf growth 48h)
N#Cc1nc(-c2cccc3ccccc23)oc1NCC1CCCO1 (stereo not drawn)	Shiga toxin inh 65.5, CHX counter 51.7
CC1(C)CC(=O)C(Sc2ccc(Br)cc2)=C(O)C1	Pf growth 96h inconclusive, Pf growth 48h inconclusive
O=c1c(=NNc2ccccc2Cl)c(=O)c2ccccc12	Shiga toxin inh 83, CHX counter 41 (no result: LASV entry inh)
COc1cc(C(=O)NCc2nnc(SCC(=O)NC3CCCC3)o2)cc(OC)c1OC	Pf growth 96h 8.3µM
CCCN1CCC(=O)N([C@H](CSc2ccc(OC)cc2)CC(C)C)CC1	Pf growth 96h inconclusive, Pf growth 48h inconclusive, Shiga toxin inh 71.0, CHX counter 26.8 (no result: Marburg entry inh, LASV entry inh)
CCC(=O)Nc1ccc(-c2cc(-c3ccccc3)nc(-c3ccc(NC(=O)CC)cc3)n2)cc1	Pf growth 96h 13.1µM, Pf growth 48h inconclusive
CCN1C(=O)c2ccccc2S(=O)(=O)c2ccc(C(=O)NCc3ccccc3Cl)cc21	Marburg entry inh inconclusive (no result: Pf growth 96h, Pf growth 48h, Shiga toxin inh, CHX counter)
COC(=O)C(CCSC)NC(=O)c1cc2c(n(-c3ccc(OC)cc3)c1=O)CC(C)(C)CC2=O (stereo not drawn)	none (no result: Pf growth 96h, Pf growth 48h, Shiga toxin inh, CHX counter)
Cc1csc(NC(=O)c2cnc3ccccc3n2)n1	CHX counter 8.4, Marburg entry inh 5.62µM, LASV entry inh inconclusive
Cc1ccc(NC(=O)C(=O)NCCOc2ccc(Cl)cc2)c(C)c1	Pf growth 96h inconclusive
O=c1[nH]c(C2CCN(S(=O)(=O)c3ccccc3)CC2)nc2c1nnn2Cc1c(F)cccc1Cl	Pf growth 96h 5.22µM, Pf growth 48h inconclusive, LASV entry inh inconclusive
CCOC(=O)c1nc2sc3c(c2c(=O)[nH]1)CCC(C)C3 (stereo not drawn)	Pf growth 48h inconclusive (no result: Marburg entry inh, LASV entry inh)
CCOC(=O)COc1ccc(/C=C/[N+](=O)[O-])c(OCC(=O)OCC)c1	Pf growth 96h inconclusive, Pf growth 48h inconclusive, Marburg entry inh 5.2µM, LASV entry inh 21µM
Nc1nonc1C(=O)N/N=C/c1ccc(-c2ccc(Cl)c(C(=O)O)c2)o1	Pf growth 96h inconclusive, Shiga toxin inh 48, CHX counter 14, Marburg entry inh inconclusive
O=C1NC(=Nc2ccccc2)S/C1=C/c1cccs1	Shiga toxin inh 69, CHX counter 41 (no result: Marburg entry inh, LASV entry inh)
CCOC(=O)C1C(=O)CC(=O)CC1CC(C)SCC (stereo not drawn)	none
CC(C)CCn1c(O)c(N=NC(=O)c2ccco2)c2ccccc21	Pf growth 96h inconclusive, Pf growth 48h inconclusive, Shiga toxin inh 24.2
COc1ccc(NC(=O)C2CCCN2S(=O)(=O)c2ccc(F)cc2)cc1 (stereo not drawn)	Pf growth 96h inconclusive (no result: Pf growth 48h, Marburg entry inh, LASV entry inh)
COc1cccc(C2CC(c3cccs3)=NN2S(C)(=O)=O)c1OC (stereo not drawn)	none
CCOC(=O)c1cnn(-c2cc(C)c3ccccc3n2)c1N	none
O=S(=O)(c1ccc(Br)cc1)N1CCCN(Cc2ccccc2F)CC1	Pf growth 96h 6.57µM, Marburg entry inh inconclusive
COc1cc(S(=O)(=O)Nc2cccc(C)c2)ccc1N=Cc1c(C)[nH]n(-c2ccccc2)c1=O	none
COc1ccc(C(=O)N2CCc3cc4c(cc3C2C)OCCCO4)cc1 (stereo not drawn)	Pf growth 96h 13.1µM, Pf growth 48h inconclusive (no result: Marburg entry inh, LASV entry inh)
CCCNC(=O)c1cc(-c2ccco2)on1	Shiga toxin inh 119.6, CHX counter 48.8, LASV entry inh inconclusive
CC(=O)NC1=NN(C(C)=O)C(C)(CS(=O)(=O)c2ccc(Cl)cc2)S1 (stereo not drawn)	none
O=C(NC(=S)NNC(=O)c1ccccc1O)c1ccco1	Pf growth 96h inconclusive, Pf growth 48h inconclusive, CHX counter 21.4
O=C(NCCc1ccccc1F)C1CCCN1S(=O)(=O)c1ccc2ccccc2c1 (stereo not drawn)	Pf growth 48h inconclusive, CHX counter 21, Marburg entry inh inconclusive
